Eight molecules from PubChem BioAssay (NCI) can be followed below.

Each structure is given as a SMILES string. Compounds without any hit were thinned out: in the full panel of roughly 83,000, 20% have a hit.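 Cells were grown in 96-well plates and exposed to the test compound at a single concentration for 48 hours; results are reported as percent growth, with values below 10 considered active.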 Unmarked numbers belong to inactive results. The source made the active and inactive calls.

Among the test systems are DU-145 prostate; K-562 leukemia; MALME-3M melanoma; MDA-MB-231 breast; RXF 393 renal; SF-268 CNS; SF-295 CNS; SF-539 CNS; UACC-257 melanoma; M14 melanoma; HCT-15 colon; HT29 colon; SNB-75 CNS; SNB-19 CNS; U251 CNS; PC-3 prostate; SK-MEL-5 melanoma; UACC-62 melanoma; LOX IMVI melanoma; SK-MEL-28 melanoma.
Holding throughout (test): NCI-60 one-dose screen, 48 h (100 = growth as untreated, 0 = no growth, -100 = all killed)
What all share (conditions): 10 µM unless noted

As for `OC(c1ccccc1)C(NC(Cc1ccccc1)c1ccccc1)c1ccccc1` (stereo not given), the growth was 98.7% with DU-145 prostate; 82.5% in the assay with K-562 leukemia; 91.9% with MALME-3M melanoma; 78.7% in the assay with MDA-MB-231 breast; 102% with RXF 393 renal; 86.8% with SF-268 CNS. Moreover, the growth is 93.1% in the assay with SF-295 CNS; 96.7% in the assay with SF-539 CNS; 91.6% in the assay with UACC-257 melanoma; 91.8% in the assay on M14 melanoma; 89.2% in the assay with HCT-15 colon; 71.3% in the assay on HT29 colon. For the same molecule, the growth in the assay on SNB-75 CNS was 90.9%; in the assay with SNB-19 CNS, 87.6%; with U251 CNS, 86.4%; in the assay with PC-3 prostate, 80.5%; in the assay with SK-MEL-5 melanoma, 94.6%; in the assay on UACC-62 melanoma, 69.4%. For the same molecule, the growth in the assay with LOX IMVI melanoma is 89.2%; with SK-MEL-28 melanoma, 97.8%.

Turning to `COc1cc(/C=C/c2c(C(C)=O)c(C)nc3ccccc23)cc(OC)c1OC`, the growth in the assay on DU-145 prostate was 42.1%; in the assay on K-562 leukemia it was 13.8%; in the assay with MALME-3M melanoma it was 52.5%; with MDA-MB-231 breast, 43.1%; with RXF 393 renal, 10.8%; with SF-268 CNS, 49.3%. Moreover, the growth in the assay with SF-295 CNS was 20.1%; with SF-539 CNS, 7.46% (active); with UACC-257 melanoma it was 59.6%; with M14 melanoma it was 25.9%; in the assay on HCT-15 colon, 25.4%; in the assay with HT29 colon, 17.6%. For the same molecule, the growth with SNB-75 CNS was -34.5% (active); in the assay on SNB-19 CNS, 39.4%; in the assay on U251 CNS, 39%; in the assay on PC-3 prostate, 32.5%; in the assay with SK-MEL-5 melanoma, 31.4%; in the assay with UACC-62 melanoma, 39.8%. For the same molecule, the growth with LOX IMVI melanoma was 38.9%; in the assay on SK-MEL-28 melanoma it was 53.9%.

`C#C[C@]1(O)CC[C@H]2[C@@H]3CC=C4c5sc(Nc6cc(F)ccc6F)nc5CC[C@]4(C)[C@H]3CC[C@@]21C`: the growth in the assay with DU-145 prostate is -30.6% (active); with K-562 leukemia, 4.14% (active); in the assay with MALME-3M melanoma, -19.9% (active); in the assay with MDA-MB-231 breast, -20.6% (active); in the assay with RXF 393 renal it was -58.5% (active); in the assay on SF-268 CNS it was 0.557% (active). In addition, the growth is -41.9% (active) with SF-295 CNS; -88.7% (active) in the assay on SF-539 CNS; 0.483% (active) in the assay on UACC-257 melanoma; -22.1% (active) in the assay on M14 melanoma; -28.4% (active) in the assay on HCT-15 colon; 8.03% (active) with HT29 colon. Also, the growth in the assay with SNB-75 CNS is -28.6% (active); in the assay on SNB-19 CNS it was 6.38% (active); in the assay on U251 CNS, -15.2% (active); with PC-3 prostate, -8.02% (active); in the assay with SK-MEL-5 melanoma, 13.2%; with UACC-62 melanoma, -36.2% (active). Further, the growth with LOX IMVI melanoma was -77.7% (active); with SK-MEL-28 melanoma it was -44.9% (active).

On to `COc1ccc(-c2cc(-c3cc(OC)c(OC)c(OC)c3)nc(N3CCOCC3)c2C#N)cc1`, for which the growth in the assay with DU-145 prostate was 93.5%; in the assay on K-562 leukemia, 47.5%; in the assay on MALME-3M melanoma, 126%; in the assay with MDA-MB-231 breast it was 75.3%; with RXF 393 renal, 52.9%; in the assay on SF-268 CNS, 83.4%. Also, the growth in the assay with SF-295 CNS is 69.5%; with SF-539 CNS, 76.6%; in the assay on UACC-257 melanoma, 74.2%; in the assay on M14 melanoma it was 90.3%; with HCT-15 colon, 66.6%; in the assay on HT29 colon it was 76.1%. In addition, the growth in the assay on SNB-75 CNS was 72.3%; in the assay with SNB-19 CNS it was 86.7%; with U251 CNS it was 64.5%; in the assay with PC-3 prostate, 62.7%; in the assay with SK-MEL-5 melanoma, 75.3%; in the assay on UACC-62 melanoma it was 57.5%. Further, the growth in the assay with LOX IMVI melanoma is 74.7%; in the assay with SK-MEL-28 melanoma it was 56.8%.

`C/C(=N/NC(N)=S)c1sc(Nc2cccc(Cl)c2)nc1C`: the growth with DU-145 prostate was 81.7%; in the assay with K-562 leukemia, 68.7%; in the assay with MALME-3M melanoma it was 93.1%; with MDA-MB-231 breast, 65%; with RXF 393 renal, 89.6%; in the assay with SF-268 CNS, 75.1%. The growth with SF-295 CNS is 88.7%; in the assay with SF-539 CNS it was 83.7%; in the assay with UACC-257 melanoma, 101%; in the assay on M14 melanoma, 88.3%; in the assay on HCT-15 colon, 57.8%; in the assay with HT29 colon it was 79%. Further, the growth was 120% in the assay with SNB-75 CNS; 87.9% with SNB-19 CNS; 89.8% in the assay on U251 CNS; 74.8% with PC-3 prostate; 87.1% in the assay on SK-MEL-5 melanoma; 92.9% with UACC-62 melanoma. Further, the values for the growth with LOX IMVI melanoma and in the assay with SK-MEL-28 melanoma were 63.6% and 94.8%, respectively.

As for `O=c1c2cc(F)ccc2sc2c(NCCCNCCO)nc3ccc(F)cc3c12`, the growth in the assay on DU-145 prostate is 37.4%; in the assay with K-562 leukemia, -33.5% (active); in the assay with MALME-3M melanoma, 85.5%; in the assay on MDA-MB-231 breast it was -7.79% (active); in the assay with RXF 393 renal it was 63%; in the assay on SF-268 CNS, 51.8%. The growth is 98.6% in the assay on SF-295 CNS; 63.9% with SF-539 CNS; 94% in the assay with UACC-257 melanoma; 8.53% (active) in the assay with M14 melanoma; 47.9% in the assay on HCT-15 colon; -0.699% (active) with HT29 colon. The growth in the assay on SNB-75 CNS was 54.2%; in the assay with SNB-19 CNS, 72.6%; in the assay with U251 CNS, 38.4%; in the assay with PC-3 prostate it was 50.6%; with SK-MEL-5 melanoma it was 80.7%; in the assay with UACC-62 melanoma, 88.6%. Besides, the growth with LOX IMVI melanoma is -76.7% (active); in the assay on SK-MEL-28 melanoma it was 94%.

Consider `Nc1cc2c(cc1Br)-c1cc(Cl)ccc1C2=O`, for which the growth in the assay with DU-145 prostate was 107%; in the assay on K-562 leukemia, 93.2%; in the assay with MALME-3M melanoma, 107%; with MDA-MB-231 breast, 79.8%; with RXF 393 renal, 101%; in the assay with SF-268 CNS it was 90.6%. Besides, the growth with SF-295 CNS was 106%; in the assay with SF-539 CNS, 99.2%; in the assay on UACC-257 melanoma, 103%; in the assay with M14 melanoma, 105%; in the assay with HCT-15 colon, 102%; with HT29 colon, 102%. Also, the growth with SNB-75 CNS is 96.8%; with SNB-19 CNS it was 104%; with U251 CNS, 98.1%; in the assay on PC-3 prostate, 95.2%; in the assay on SK-MEL-5 melanoma, 90.9%; in the assay with UACC-62 melanoma it was 96.3%. The growth in the assay with LOX IMVI melanoma is 102%; in the assay with SK-MEL-28 melanoma, 106%.

On to `COc1ccc(C2NC(=O)C(C#N)c3c2sc2c(F)cccc32)c(OC)c1` (stereo not given), for which the growth in the assay with DU-145 prostate was 90.5%; in the assay on K-562 leukemia, 23.9%; in the assay on MALME-3M melanoma it was 39.8%; in the assay on MDA-MB-231 breast, 72.7%; in the assay with RXF 393 renal, 9.65% (active); in the assay with SF-268 CNS, 52.1%. In addition, the growth in the assay on SF-295 CNS was 27.7%; in the assay on SF-539 CNS, 8.87% (active); in the assay with UACC-257 melanoma it was 68.3%; in the assay with M14 melanoma, 37.8%; in the assay with HCT-15 colon, 36.3%; in the assay with HT29 colon it was 66.1%. The growth in the assay on SNB-75 CNS is -5.26% (active); in the assay on SNB-19 CNS, 44.2%; with U251 CNS, 39.3%; with PC-3 prostate, 56.8%; in the assay with SK-MEL-5 melanoma, 81.8%; in the assay on UACC-62 melanoma, 42.3%. The growth was 39.7% in the assay on LOX IMVI melanoma and 55.1% in the assay on SK-MEL-28 melanoma.
